Among the data in PubChem BioAssay AID1240 (Sanford-Burnham Center for Chemical Genomics, 2008) are displacement values, retold here.

Several values for one entry are separate records, joined by “and”; a condition that tells them apart may be missing. Identical values can stand only once. Out of some 50,000 compounds screened, about 800 (1.6%) showed an effect of 50% or more. The list comes from a sample in which strong results are over-represented; it also holds similar structures and randomly drawn compounds.

In this assay the target is Bcl-2-like protein 10 (Homo sapiens) (UniProt Q9HD36). Nature of the assay: Phenotype converters, Bcl-B/TR3 peptide binding displacement, primary biochemical FP (AID 1240).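 Note: 0% = Bcl-B with tracer peptide and DMSO and 100% = tracer peptide lacking Bcl-B.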 As to conditions: GST-Bcl-B / FITC-TR3 peptide fluorescence polarization; stronger effect = higher value; compound at 3.75 mg/L.
Sequence of Bcl-2-like protein 10 (Homo sapiens) (Q9HD36 whole entry, looked up): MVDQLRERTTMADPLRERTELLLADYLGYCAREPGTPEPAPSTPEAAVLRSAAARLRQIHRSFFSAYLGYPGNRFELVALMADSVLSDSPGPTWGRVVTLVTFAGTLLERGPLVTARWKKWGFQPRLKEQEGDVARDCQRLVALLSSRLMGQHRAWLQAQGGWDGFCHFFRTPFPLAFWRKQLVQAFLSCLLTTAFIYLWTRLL
As to `O=[N+]([O-])c1ccc(CCNC2CCCCC2)cc1`, the displacement stood at 3.9%.
For `CN1C(=O)NC(=O)/C(=C/c2ccc(I)o2)C1=O`, the displacement amounted to 9.2%.
Take `COc1ccc(OC)c(N2C(=O)CC(=O)NC2=O)c1`: the displacement was found to be -5.1%.
Turning to `O=C1NC(=O)N(Cc2ccccc2)C(=O)/C1=C/c1ccc2c(c1)OCO2`, the displacement turned out to be 13.8%.
As to `Cc1ccccc1-n1c(CN2C(=O)c3ccccc3C2=O)nc2ccccc2c1=O`, the displacement stood at -9.6%.
On to `COc1cccc(/C=C2/C(=O)NC(=O)N(c3cccc(C)c3)C2=O)c1O`, for which the displacement was 3.1%.
Then `COc1ccc(C=C2C(=O)NC(=O)NC2=O)cc1OCc1ccc(Cl)cc1Cl`, with 150%; and `O=C1NC(=S)NC(=O)C1=Cc1ccc(-c2ccc([N+](=O)[O-])cc2Br)o1`, with 29%.
Next, `O=c1oc2ccccc2c2c1C(c1ccc(Cl)cc1)c1c(c3ccccc3oc1=O)O2`: 10.3%.
Next, `Nc1ccc(Br)cc1C(=O)c1ccc(Cl)cc1Cl`: 10%; `O=C(N/N=C1/CN2CCC1CC2)c1ccc(O)cc1`: 17.8%.
As for `Cc1cc([N+](=O)[O-])ccc1-c1ccc(/C=C2/C(=O)NC(=O)N(C)C2=O)o1`, the displacement was 11.4%.
With `O=Cc1cn(Cc2ccc(Br)cc2)c2ccccc12`, the displacement worked out at 0.2%.
Regarding `CN1C(=O)NC(=O)/C(=C\c2ccc([N+](=O)[O-])o2)C1=O`, the displacement is 17.3%.
Then `CN(C)c1ccc(/C=C2\C(=O)NC(=O)N(c3ccccc3Cl)C2=O)cc1`, with 9.7%.
Turning to `COC(=O)N1[C@H](c2ccccc2)[C@@H]1c1ccccc1`, the displacement came out at 11.9%.
Consider `O=c1[nH]c2ccccc2c(=O)n1-c1ccccc1`, for which the displacement stood at -12.7%.
As for `O=C1C(=Cc2ccc(-c3ccccc3[N+](=O)[O-])o2)C(=O)N(c2ccccc2)C(=S)N1c1ccccc1`, the displacement was determined as 16.4%.
`CCOc1ccc(N2C(=O)/C(=C/c3cc(Cl)ccc3O)C(=O)NC2=S)cc1`: the displacement worked out at 0.4%.
Next, `Cc1ccc(-n2c(/C=C/c3ccc(O)c(O)c3)nc3ccccc3c2=O)cc1`: 54.7%; `C=CCOc1ccc(/C=C2\C(=O)NC(=O)N(CC=C)C2=O)cc1OC`: 10.9%; `O=C1NC(=S)N(c2ccc(Br)cc2)C(=O)/C1=C/c1ccc(-c2ccccc2C(=O)O)o1`: 19.2%.
Turning to `CN1C(=O)C(=Cc2cn(Cc3ccc(F)cc3)c3ccccc23)C(=O)N(C)C1=O`, the displacement was found to be 138%.
Consider `Cc1cc(C)cc(N2C(=O)NC(=O)/C(=C\C=C\c3ccccc3)C2=O)c1`, for which the displacement is 42.9%.
Then `Cc1cc(C=C2C(=O)NC(=S)NC2=O)c(C)n1-c1ccc(Cl)cc1`, with 36.9%.
`COc1ccc(CN2CCN(Cc3cc(Br)ccc3O)CC2)cc1`: the displacement amounted to 13.1%.
Next, `CCNc1cc2oc(=O)cc(C(F)(F)F)c2cc1C`: 105%.
Then `O=C(Nc1ccc(Br)cc1C(=O)c1ccccc1)c1ccc(F)cc1`, with 8.4%; and `CN1C(=O)NC(=O)/C(=C/c2ccc(-c3cccc([N+](=O)[O-])c3)o2)C1=O`, with -20.5%; and `COc1ccccc1-n1c(/C=C/c2ccc(O)cc2)nc2ccccc2c1=O`, with 119%.
Regarding `COc1ccc(N2C(=O)NC(=O)/C(=C/c3cc4c(cc3Cl)OCO4)C2=O)cc1`, the displacement is 81.5%.
As to `CN1C(=O)C(=Cc2ccccc2Cl)C(=O)N(C)C1=O`, the displacement was -0.3%.
On to `CCOc1cc(C)cc2oc(=O)c3c(c12)CCC3`, for which the displacement came out at -1.5%.
Then `COc1ccc(-c2ccc(C=C3C(=O)NC(=S)NC3=O)o2)c([N+](=O)[O-])c1`, with 34.1%; and `O=C1NC(=O)C(=Cc2ccc3c(c2)OCO3)C(=O)N1`, with 0.3%; and `COc1cccc(N2C(=O)CC(=O)NC2=O)c1`, with -8.2%.
With `Cc1cc(Cl)ccc1OCC(=O)N1CCN(C)CC1`, the displacement turned out to be -6.7%.
Next, `COc1ccc(N2C(=O)NC(=O)/C(=C/c3ccc(SC)cc3)C2=O)cc1`: -9.4%; `COc1ccc(Br)cc1CN1CCN(C(=O)COc2ccccc2)CC1`: 2.5%.
As for `Clc1ccccc1CNCCc1c[nH]c2ccccc12`, the displacement is 2%.
As to `CCC1CN(C)CCC1(O)c1ccccc1` (centres undefined), the displacement came to -6.1%.
Then `Cc1cc(C=C2C(=O)NC(=S)NC2=O)c(C)n1-c1ccc(F)cc1`, with 3.8%; and `Cc1ccc(N2C(=O)CC(=O)NC2=S)cc1`, with 5.6%.
On to `CCCCn1c(=O)c(C(=O)Nc2ccc(I)cc2)c(O)c2ccccc21`, for which the displacement stood at 7.1%.
For the compound `COc1ccc(-n2c(/C=C/c3ccco3)nc3ccccc3c2=O)cc1`, the displacement came out at -27.1%.
As for `O=[N+]([O-])/C=C/c1ccccc1OCc1ccc(Cl)cc1Cl`, the displacement came out at 4.5%.
As to `Cc1cc(/C=C2\C(=O)NC(=O)N(c3ccc(Cl)cc3)C2=O)c(C)n1C`, the displacement was 1.7%.
Next, `Cc1ccc(N2C(=O)NC(=O)/C(=C\c3ccccc3OCc3ccc(C(=O)O)cc3)C2=O)cc1`: -9.2%; `CC1(C)C(C(=O)Nc2cccc3ccccc23)C1(C)C`: 3.9%; `COc1ccc(N2C(=O)NC(=O)/C(=C/c3cn(CC(=O)Nc4ccccc4)c4ccccc34)C2=O)cc1`: 88.8%.
For the compound `Cc1cccc(N2C(=O)NC(=O)/C(=C/c3ccc(-c4ccc([N+](=O)[O-])cc4C)o3)C2=O)c1`, the displacement stood at 76.7%.
In the case of `O=c1[nH]c(=O)n(Cc2ccccc2)c(O)c1C=C1C=Nc2ccccc21`, the displacement is 8.6%.
For the compound `CN1C(=O)NC(=O)/C(=C\c2ccc(C(=O)O)cc2)C1=O`, the displacement stood at 1.8%.
Consider `CCc1ccccc1N1C(=O)NC(=O)/C(=C\c2cc(C)n(C)c2C)C1=O`, for which the displacement was 87.7%.
Take `O=c1c2ccccc2[nH]c(=S)n1-c1ccccc1`: the displacement was found to be -9.7%.
Next, `N#CC(C#N)=Cc1cccc2ccccc12`: 5.7%.
Take `COc1ccc(N2C(=O)NC(=O)/C(=C/c3ccc(-c4cccc(Cl)c4)o3)C2=O)cc1`: the displacement stood at 69%.
Then `C(=NCCCN1CCOCC1)c1c[nH]c2ccccc12`, with 2.6%; and `O=C1NC(=O)C(=Cc2ccc(-c3cc([N+](=O)[O-])ccc3O)o2)C(=O)N1`, with 109%; and `COc1ccccc1-n1c(/C=C/c2ccccc2O)nc2ccccc2c1=O`, with -6%.
Turning to `Cc1ccccc1-n1c(=S)[nH]c2ccccc2c1=O`, the displacement was -11% and -8.7%.
Then `COc1ccccc1-n1c(/C=C/c2ccco2)nc2ccccc2c1=O`, with -36%.
For `CSc1nc2ccccc2c(=O)n1-c1cccc(C)c1`, the displacement is -6.2%.
Regarding `COc1cccc(CN2CCNCC2)c1OC`, the displacement worked out at 15.6%.
On to `C=CCc1cc(/C=C2\C(=O)NC(=O)N(c3cc(C)cc(C)c3)C2=O)cc(OC)c1O`, for which the displacement was -5.3%.
Consider `O=C1NC(=O)C(=Cc2ccc(-c3ccc([N+](=O)[O-])cc3Cl)o2)C(=O)N1`, for which the displacement worked out at 66.8%.
As to `O=C1NC(=O)N(c2cccc(Br)c2)C(=O)/C1=C/c1ccc(-c2ccc(C(=O)O)cc2)o1`, the displacement was -56.7%.
With `O=C(Nc1ccc(Cl)c(-c2nc3ncccc3o2)c1)c1cccc(OCc2ccccc2)c1`, the displacement stood at -2.6%.
Turning to `CN1C(=O)C(=Cc2ccc(-c3cc(C(=O)O)ccc3Cl)o2)C(=O)N(C)C1=O`, the displacement was -2.5%.
On to `COc1ccc(C=C2C(=O)NC(=S)NC2=O)cc1OCc1ccccc1Cl`, for which the displacement is 8.2%.
With `Cc1nc2ccccc2c(=O)n1-c1ccc([N+](=O)[O-])cc1`, the displacement amounted to 11.9%.
In the case of `O=C1NC(=O)N(c2cccc(Br)c2)C(=O)/C1=C/c1ccco1`, the displacement stood at 5.2%.
Turning to `Cc1ccc(NC(=O)C2C(C)(C)C2(C)C)cc1C`, the displacement came out at 6.9%.
As for `Cc1nc2cc([N+](=O)[O-])ccc2c(=O)n1-c1ccc(Cl)cc1`, the displacement was 71.3%.
`Cc1cc(/C=C2\C(=O)NC(=S)N(c3ccccc3F)C2=O)c(C)n1C`: the displacement is 14.1%.
As to `CN1C(=O)C(=Cc2cccc(OCCOc3ccc([N+](=O)[O-])cc3)c2)C(=O)N(C)C1=O`, the displacement is 6.4%.
As to `COc1ccccc1OCCn1cc(C=C2C(=O)NC(=O)NC2=O)c2ccccc21`, the displacement was determined as 38.7%.
With `O=C(CF)NC(Nc1ccc(Br)cc1)C(Cl)(Cl)Cl` (centres undefined), the displacement was 8.3%.
Turning to `O=C1NC(=O)C(=Cc2ccc(N3CCOCC3)cc2)C(=O)N1`, the displacement stood at 78.9%.
Then `O=C(Cn1c[n+]([N-][N+](=O)[O-])cn1)Nc1ccc(NC(=O)Cn2c[n+]([N-][N+](=O)[O-])cn2)cc1`, with 59.6%.
In the case of `COc1cccc(-n2c(/C=C/c3ccc(O)c(O)c3)nc3ccccc3c2=O)c1`, the displacement is 27.7%.
Turning to `O=C1NC(=O)N(c2ccccc2Cl)C(=O)C1=Cc1ccccc1`, the displacement was determined as 12.8%.
For `O=C(ON1CC1(C(F)(F)F)C(F)(F)F)c1ccccc1` (centres undefined), the displacement was 3.2%.
As for `Cn1cc(/C=C2\C(=O)NC(=O)N(Cc3ccccc3)C2=O)c2ccccc21`, the displacement is 99.3%.
